# Assay results published in PubChem BioAssay (NCI).
# Where “and” joins values, the source holds several entries; their conditions need not be identical. Equal entries are not always repeated. This is part of a sample that, as a whole, favours compounds with a hit. Of some 83,000 tested, about 20% had one in any assay.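 Plates (96-well) were seeded with cells, treated with compound at one concentration, and incubated for 48 hours before percent growth was determined.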 A number with no mark means an inactive call. Calls of active or inactive are those of the source. How the source made its calls: active means growth percent below 10; inactive means the rest.
# How the values were obtained:
# Test in all cases: NCI-60 one-dose screen, 48 h (100 = growth as untreated, 0 = no growth, -100 = all killed)
# Conditions in all cases: 10 µM unless noted
# T-47D breast = system: T-47D breast
# BT-549 breast = system: BT-549 breast
# MDA-MB-435 melanoma = system: MDA-MB-435 melanoma
# SW-620 colon = system: SW-620 colon
# MCF7 breast = system: MCF7 breast
# HCT-116 colon = system: HCT-116 colon
# HCC-2998 colon = system: HCC-2998 colon
# KM12 colon = system: KM12 colon
SMILES,growth (T-47D breast),growth (BT-549 breast),growth (MDA-MB-435 melanoma),growth (SW-620 colon),growth (MCF7 breast),growth (HCT-116 colon),growth (HCC-2998 colon),growth (KM12 colon)
CC1NC(C)c2ccc3ccccc3c2O1 (configuration not stated),108%,107%,111%,111%,92%,102%,110%,111%
CC1CCC(=O)N1c1ccc(N)cc1 (configuration not stated),81.9%,99.9%,109%,114%,97.6%,101%,98.8%,102%
CCOP(=O)(OCC)/C(C#N)=C/c1c(C)[nH]c2ccccc12,85.1%,98.3%,12.9%,98.2%,96.2%,101%,107%,100%
O=P(O)(O)OC1C(OP(=O)(O)O)C(OP(=O)(O)O)C(OP(=O)(O)O)C(OP(=O)(O)O)C1OP(=O)(O)O.[Cu+2] (configuration not stated),101%,126%,101%,95.6%,86.8%,96.6%,96.3%,100%
CN(C)CC(CN(C)C)C(O)c1ccccc1 (configuration not stated),95.2%,101%,112%,111%,98.5%,101%,111%,102%
COc1ccc(CCO)cc1,101%,105%,109%,104%,102%,94.6%,107%,102%
O=S(=O)(O)c1ccc2cc(O)ccc2c1,102%,105%,107%,99.9%,99.8%,108%,109%,110%
CCN(CC)C(CC(=O)c1ccccc1)C(=O)c1ccccc1 (configuration not stated),77.8%,102%,99.2%,-7.93% (active),53.2%,92%,108%,109%
CC(=O)Nc1cscc1NC(C)=O,94.4%,90.3%,89.1%,97.6%,94.5%,103%,94.1%,106%
Nc1ccc(O)c(C(=O)O)c1,95% and 104% and 106%,76.3% and 111% and 92.6%,99.8% and 101% and 108%,96.7% and 94.1% and 103%,86.4% and 102% and 107%,98.7% and 99.9% and 85.5%,107% and 104% and 99.9%,101% and 107% and 91.5%
COC1C(OC(N)=O)C(O)C(Oc2ccc3c(O)c(NC(=O)c4ccc(O)c(CC=C(C)C)c4)c(=O)oc3c2C)OC1(C)C (configuration not stated),106% and 94.8%,112% and 97.8%,98.6% and 98.8%,104% and 92.7%,96.8% and 93.4%,96.8% and 101%,107% and 96.6%,110% and 101%
N#CC1c2ccccc2C=CN1C(=O)c1ccccc1 (configuration not stated),106% and 103%,115% and 139%,98.7% and 87.8%,94.8% and 103%,93.1% and 114%,107% and 92%,109% and 115%,107% and 91.5%
Cc1cc(-c2ccc(N=Nc3c(C)nn(-c4ccc(S(=O)(=O)O)cc4)c3O)c(C)c2)ccc1N=Nc1ccc(O)c(C(=O)O)c1,99.7%,98.5%,110%,98.8%,94%,99.8%,94%,96.1%
Nc1ccc(Cl)c(S(=O)(=O)O)c1,92.4%,96%,107%,99.1%,101%,102%,110%,103%
CCOC(=O)C1=CC(=O)CC(C)(C)O1,110% and 107%,99.2% and 117%,119% and 111%,96.5% and 105%,109%,96.8% and 110%,102% and 108%,107% and 76.9%
COc1ccc(/C=C/C(=O)O)cc1OC,107% and 106%,107% and 111%,109% and 112%,103% and 102%,97.9% and 102%,99.5% and 105%,119% and 102%,109%
CCC/C(=N/NC(N)=O)c1ccco1,72.6%,97.4%,106%,102%,92.1%,99.7%,104%,103%
CCOC(=O)C1=C(C)NC(C)=C(C(=O)OCC)C1,90.1% and 116%,110% and 93.7%,95.4% and 97.6%,91.9% and 96.9%,102% and 115%,140% and 87.3%,114% and 87.1%,96.8% and 113%
CCn1c2ccc(N(C)C)cc2c2cc(N(C)C)ccc21,88.2%,96.6%,111%,96.2%,86.4%,101%,99.2%,92.8%
CC1(CO)CCCC1NCCNC1CCCC1(C)CO (configuration not stated),97.8% and 106%,98.7% and 113%,98.4% and 102%,104% and 101%,94% and 95.3%,88.6% and 102%,99.4% and 118%,122% and 100%
Cc1ccc(NC(=S)N/C=C(\c2ccccc2)S(=O)Cc2ccccc2)c(C)c1 (configuration not stated),77.4%,99.3%,97.9%,98%,90.3%,100%,105%,102%
CCc1ccccc1-n1[nH]c(C)c(C=N)c1=O,126%,108%,104%,106%,94.1%,120%,118%,102%
N=C(N=C(N)N)N1CCOCC1,91.2% and 95.4%,115% and 103%,108% and 106%,96.3% and 103%,92.9% and 91.5%,104% and 96.4%,109% and 97.1%,105% and 100%
CNc1ccc(O)cc1,108% and 101%,107% and 103%,107% and 101%,103% and 89.9%,94.9% and 110%,108% and 97.3%,124% and 105%,112% and 91.3%
